# Test results from PubChem BioAssay (NCI).
# The panel holds about 79,000 compounds, 15% with a hit somewhere; the sample as a whole holds those more often. A number with no mark means an inactive call. Calls of active or inactive are those of the source. Cut-off read from the data, not from the text of the source: active = growth inhibition above about 70%; inactive = the rest.
# How the values were obtained:
# [1] = NCI Yeast Anticancer Drug Screen. Data for the wt1 strain (AID 149);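 note: 0% = growth of vehicle-treated wt1 cultures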; conditions: S. cerevisiae wt1 strain (SPY 50644) growth inhibition, stronger effect = higher value
# Method in brief: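 Growth inhibition read against vehicle controls after compound exposure of the wt1 yeast strain.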
# [2] = NCI Yeast Anticancer Drug Screen. Data for the rad50EPP+ strain (AID 151);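 note: 0% = growth of vehicle-treated control cultures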; conditions: S. cerevisiae rad50 mutant strain, stronger effect = higher value
# Method in brief: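 Strain rad50EPP+; compound exposure; % growth inhibition vs vehicle.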
# [3] = NCI Yeast Anticancer Drug Screen. Data for the mgt1 strain (AID 153); conditions: S. cerevisiae mgt1 mutant growth inhibition, stronger effect = higher value
# Method in brief: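 Read-out: yeast growth inhibition vs vehicle control. Strain mgt1, drawn from a panel altered in DNA damage repair or cell cycle control.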
# [4] = NCI Yeast Anticancer Drug Screen. Data for the rad50 strain (AID 155);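 note: 0% = growth of vehicle-only cultures of the same strain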; conditions: S. cerevisiae rad50 strain growth inhibition, stronger effect = higher value
# Method in brief: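 Readout: growth inhibition relative to vehicle-treated cultures. Compound exposure was carried out in a genetically defined yeast strain deficient in DNA damage repair.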
# [5] = NCI Yeast Anticancer Drug Screen. Data for the mec2-1 strain (AID 157); conditions: S. cerevisiae mec2-1 strain, stronger effect = higher value
# Method in brief: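 Cells of the genetically defined mec2-1 yeast strain are incubated with test compound. Inhibition of growth is calculated against vehicle-treated controls.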
# [6] = NCI Yeast Anticancer Drug Screen. Data for the rad14 strain (AID 159);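 note: 0% = growth of vehicle-treated control cultures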; conditions: S. cerevisiae rad14 strain growth inhibition, stronger effect = higher value
# Method in brief: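 Growth inhibition vs vehicle controls; genetically altered yeast strain (DNA damage repair defect) treated with test compounds.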
# [7] = NCI Yeast Anticancer Drug Screen. Data for the sgs1 mgt1 strain (AID 161);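 note: 0% = growth of cultures given vehicle only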; conditions: S. cerevisiae sgs1 mgt1 strain, stronger effect = higher value
# Method in brief: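 Inhibition of yeast growth, normalised to vehicle-treated controls, is reported for a strain bearing genetic alterations in DNA damage repair.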
# [8] = NCI Yeast Anticancer Drug Screen. Data for the CLN2oe strain (AID 163);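 note: 0% = growth of vehicle-only control cultures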; conditions: S. cerevisiae CLN2oe strain, stronger effect = higher value
# Method in brief: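 Strain altered in cell-cycle control, incubated with compound; growth compared to solvent-treated controls.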
# [9] = NCI Yeast Anticancer Drug Screen. Data for the cln2 rad14 strain (AID 165);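 note: 0% = growth equal to vehicle treated cultures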; conditions: S. cerevisiae cln2 rad14 strain, stronger effect = higher value
# Method in brief: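 The screen exposed genetically defined yeast (cln2 rad14) to test compounds and scored growth inhibition relative to vehicle-treated controls.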
# [10] = NCI Yeast Anticancer Drug Screen. Data for the bub3 strain (AID 167); conditions: S. cerevisiae bub3 mutant strain, stronger effect = higher value
# Method in brief: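 Readout: yeast growth inhibition, expressed relative to vehicle-only wells. The test organism is a mutant strain from a panel with lesions in DNA repair or checkpoint genes.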
# [11] = NCI Yeast Anticancer Drug Screen. Data for the wt2 strain (AID 169);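 note: 0% = growth of vehicle-treated yeast cultures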; conditions: S. cerevisiae wt2 strain growth inhibition, stronger effect = higher value
# Method in brief: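 Steps: yeast strain treated with compound; growth recorded; inhibition calculated relative to cultures given vehicle alone.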
# [12] = NCI Yeast Anticancer Drug Screen. Data for the mlh1 strain (AID 171);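 note: 0% = growth of vehicle-treated control cultures of the same strain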; conditions: S. cerevisiae mlh1 strain growth inhibition, stronger effect = higher value
# Method in brief: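 Yeast screen: mutant strain plus compound, growth scored against vehicle control wells.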
# [13] = NCI Yeast Anticancer Drug Screen. Data for the sgs1 strain (AID 173);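 note: 0% = growth of vehicle-only control cultures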; conditions: S. cerevisiae sgs1 mutant, stronger effect = higher value
# Method in brief: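 Inhibition of yeast growth served as the measure. The mutant strain was treated with each compound, and growth was normalised to cultures receiving vehicle alone.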
# [14] = NCI Yeast Anticancer Drug Screen. Data for the mlh1 rad18 strain (AID 175); conditions: S. cerevisiae mlh1 rad18 strain growth inhibition, stronger effect = higher value
# Method in brief: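 Compound-treated yeast growth, normalised to vehicle controls. Strain bears defined DNA repair mutations.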
# [15] = NCI Yeast Anticancer Drug Screen. Data for the rad18 strain (AID 177); conditions: S. cerevisiae rad18 mutant growth inhibition, stronger effect = higher value
# Method in brief: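 Inhibition values reflect reduced yeast growth compared with vehicle-treated controls, using a strain engineered with a DNA damage repair defect.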
# [16] = NCI Yeast Anticancer Drug Screen. Data for the rad52 strain (AID 147);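 note: 0% = growth of vehicle-treated control cultures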; conditions: S. cerevisiae rad52 mutant growth inhibition, stronger effect = higher value
# Method in brief: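 Genetically altered yeast (DNA damage repair defect) treated with compound; inhibition calculated relative to vehicle.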
# [17] = at 5.0 µM (retest, dose inferred, filed as 0.5)
# [18] = at 50.0 µM (retest, dose inferred, filed as 5.0)
smiles,measurement,setting,value
COc1cc(O)c2c(O)c3c(c4c2c1[C@]1(C4)C(C)=CCCC1(C)C)[C@H](O)[C@@]1(O)CC(=O)C(C(N)=O)=C(O)[C@@]1(O)C3=O,growth inhibition,[1]; at 1.2 µM,-16%
same,growth inhibition,[1]; at 3.7 µM,56%
same,growth inhibition,[1]; at 11.0 µM,98% (active)
same,growth inhibition,[1]; at 33.0 µM,97% (active)
same,growth inhibition,[1]; at 100.0 µM,93% (active)
same,growth inhibition,[2]; at 1.2 µM,-52%
same,growth inhibition,[2]; at 3.7 µM,60%
same,growth inhibition,[2]; at 11.0 µM,97% (active)
same,growth inhibition,[2]; at 33.0 µM,96% (active)
same,growth inhibition,[2]; at 100.0 µM,89% (active)
same,growth inhibition,[3]; at 1.2 µM,-16%
same,growth inhibition,[3]; at 3.7 µM,94% (active)
same,growth inhibition,[3]; at 11.0 µM,99% (active)
same,growth inhibition,[3]; at 33.0 µM,98% (active)
same,growth inhibition,[3]; at 100.0 µM,93% (active)
same,growth inhibition,[4]; at 1.2 µM,-37%
same,growth inhibition,[4]; at 3.7 µM,87% (active)
same,growth inhibition,[4]; [17],2%
same,growth inhibition,[4]; at 11.0 µM,97% (active)
same,growth inhibition,[4]; at 33.0 µM,96% (active)
same,growth inhibition,[4]; [18],97% (active)
same,growth inhibition,[4]; at 50.0 µM,97% (active)
same,growth inhibition,[4]; at 100.0 µM,92% (active)
same,growth inhibition,[5]; at 1.2 µM,-36%
same,growth inhibition,[5]; at 3.7 µM,87% (active)
same,growth inhibition,[5]; [17],83% (active)
same,growth inhibition,[5]; at 11.0 µM,98% (active)
same,growth inhibition,[5]; at 33.0 µM,98% (active)
same,growth inhibition,[5]; [18],98% (active)
same,growth inhibition,[5]; at 50.0 µM,98.7% (active)
same,growth inhibition,[5]; at 100.0 µM,94% (active)
same,growth inhibition,[6]; at 1.2 µM,-57%
same,growth inhibition,[6]; at 3.7 µM,50%
same,growth inhibition,[6]; at 11.0 µM,97% (active)
same,growth inhibition,[6]; at 33.0 µM,97% (active)
same,growth inhibition,[6]; at 100.0 µM,93% (active)
same,growth inhibition,[7]; [17],21%
same,growth inhibition,[7]; [18],98% (active)
same,growth inhibition,[7]; at 50.0 µM,98.7% (active)
same,growth inhibition,[8]; at 1.2 µM,-6%
same,growth inhibition,[8]; at 3.7 µM,94% (active)
same,growth inhibition,[8]; at 11.0 µM,98% (active)
same,growth inhibition,[8]; at 33.0 µM,97% (active)
same,growth inhibition,[8]; at 100.0 µM,93% (active)
same,growth inhibition,[9]; [17],1%
same,growth inhibition,[9]; [18],98% (active)
same,growth inhibition,[9]; at 50.0 µM,98.1% (active)
same,growth inhibition,[10]; at 1.2 µM,-1%
same,growth inhibition,[10]; at 3.7 µM,77% (active)
same,growth inhibition,[10]; [17],-7%
same,growth inhibition,[10]; at 11.0 µM,98% (active)
same,growth inhibition,[10]; at 33.0 µM,97% (active)
same,growth inhibition,[10]; [18],98% (active)
same,growth inhibition,[10]; at 50.0 µM,98.2% (active)
same,growth inhibition,[10]; at 100.0 µM,94% (active)
same,growth inhibition,[11]; at 1.2 µM,-30%
same,growth inhibition,[11]; at 3.7 µM,-16%
same,growth inhibition,[11]; at 11.0 µM,97% (active)
same,growth inhibition,[11]; at 33.0 µM,96% (active)
same,growth inhibition,[11]; at 100.0 µM,95% (active)
same,growth inhibition,[12]; at 1.2 µM,-21%
same,growth inhibition,[12]; at 3.7 µM,67%
same,growth inhibition,[12]; at 11.0 µM,97% (active)
same,growth inhibition,[12]; at 33.0 µM,97% (active)
same,growth inhibition,[12]; at 100.0 µM,95% (active)
same,growth inhibition,[13]; at 1.2 µM,-38%
same,growth inhibition,[13]; at 3.7 µM,88% (active)
same,growth inhibition,[13]; at 11.0 µM,97% (active)
same,growth inhibition,[13]; at 33.0 µM,97% (active)
same,growth inhibition,[13]; at 100.0 µM,93% (active)
same,growth inhibition,[14]; [17],-5%
same,growth inhibition,[14]; [18],97% (active)
same,growth inhibition,[14]; at 50.0 µM,96.8% (active)
same,growth inhibition,[15]; at 1.2 µM,-21%
same,growth inhibition,[15]; at 3.7 µM,85% (active)
same,growth inhibition,[15]; at 11.0 µM,97% (active)
same,growth inhibition,[15]; at 33.0 µM,97% (active)
same,growth inhibition,[15]; at 100.0 µM,95% (active)
O=C1c2ccc3ccccc3c2CCC1N1CCCCC1 (stereo unspecified),growth inhibition,[16]; at 1.2 µM,4%
same,growth inhibition,[16]; at 3.7 µM,16%
same,growth inhibition,[16]; at 11.0 µM,41%
same,growth inhibition,[16]; at 33.0 µM,81% (active)
same,growth inhibition,[16]; at 100.0 µM,98% (active)
same,growth inhibition,[2]; at 1.2 µM,32%
same,growth inhibition,[2]; at 3.7 µM,53%
same,growth inhibition,[2]; at 11.0 µM,77% (active)
same,growth inhibition,[2]; at 33.0 µM,85% (active)
same,growth inhibition,[2]; at 100.0 µM,98% (active)
same,growth inhibition,[3]; at 1.2 µM,3%
same,growth inhibition,[3]; at 3.7 µM,10%
same,growth inhibition,[3]; at 11.0 µM,21%
same,growth inhibition,[3]; at 33.0 µM,76% (active)
same,growth inhibition,[3]; at 100.0 µM,98% (active)
same,growth inhibition,[4]; at 1.2 µM,2%
same,growth inhibition,[4]; at 3.7 µM,8%
same,growth inhibition,[4]; [17],9%
same,growth inhibition,[4]; at 11.0 µM,16%
same,growth inhibition,[4]; at 33.0 µM,73% (active)
same,growth inhibition,[4]; [18],97% (active)
same,growth inhibition,[4]; at 50.0 µM,98.9% (active)
same,growth inhibition,[4]; at 100.0 µM,98% (active)
same,growth inhibition,[5]; at 1.2 µM,0%
same,growth inhibition,[5]; at 3.7 µM,11%
same,growth inhibition,[5]; [17],10%
same,growth inhibition,[5]; at 11.0 µM,17%
same,growth inhibition,[5]; at 33.0 µM,62%
same,growth inhibition,[5]; [18],99% (active)
same,growth inhibition,[5]; at 50.0 µM,98.8% (active)
same,growth inhibition,[5]; at 100.0 µM,95% (active)
same,growth inhibition,[6]; at 1.2 µM,14%
same,growth inhibition,[6]; at 3.7 µM,33%
same,growth inhibition,[6]; at 11.0 µM,50%
same,growth inhibition,[6]; at 33.0 µM,97% (active)
same,growth inhibition,[6]; at 100.0 µM,98% (active)
same,growth inhibition,[7]; [17],19%
same,growth inhibition,[7]; [18],98% (active)
same,growth inhibition,[7]; at 50.0 µM,99.2% (active)
same,growth inhibition,[8]; at 1.2 µM,5%
same,growth inhibition,[8]; at 3.7 µM,5%
same,growth inhibition,[8]; at 11.0 µM,22%
same,growth inhibition,[8]; at 33.0 µM,61%
same,growth inhibition,[8]; at 100.0 µM,98% (active)
same,growth inhibition,[9]; [17],7%
same,growth inhibition,[9]; [18],97% (active)
same,growth inhibition,[9]; at 50.0 µM,78.3% (active)
same,growth inhibition,[10]; at 1.2 µM,-7%
same,growth inhibition,[10]; at 3.7 µM,-6%
same,growth inhibition,[10]; [17],10%
same,growth inhibition,[10]; at 11.0 µM,8%
same,growth inhibition,[10]; at 33.0 µM,76% (active)
same,growth inhibition,[10]; [18],99% (active)
same,growth inhibition,[10]; at 50.0 µM,99.3% (active)
same,growth inhibition,[10]; at 100.0 µM,97% (active)
same,growth inhibition,[11]; at 1.2 µM,5%
same,growth inhibition,[11]; at 3.7 µM,14%
same,growth inhibition,[11]; at 11.0 µM,33%
same,growth inhibition,[11]; at 33.0 µM,79% (active)
same,growth inhibition,[11]; at 100.0 µM,97% (active)
same,growth inhibition,[13]; at 1.2 µM,4%
same,growth inhibition,[13]; at 3.7 µM,12%
same,growth inhibition,[13]; at 11.0 µM,41%
same,growth inhibition,[13]; at 33.0 µM,92% (active)
same,growth inhibition,[13]; at 100.0 µM,98% (active)
same,growth inhibition,[14]; [17],31%
same,growth inhibition,[14]; [18],99% (active)
same,growth inhibition,[14]; at 50.0 µM,97% (active)
same,growth inhibition,[15]; at 1.2 µM,6%
same,growth inhibition,[15]; at 3.7 µM,13%
same,growth inhibition,[15]; at 11.0 µM,26%
same,growth inhibition,[15]; at 33.0 µM,65%
same,growth inhibition,[15]; at 100.0 µM,97% (active)
